# From PubChem BioAssay (NCI)
# Compounds without any hit were thinned out: in the full panel of roughly 79,000, 15% have a hit. A number with no mark means an inactive call. Calls of active or inactive are those of the source. Rule as the data show it: active = growth inhibition above about 70%; inactive = the rest.
# How the values were obtained:
# [1] = NCI Yeast Anticancer Drug Screen. Data for the mlh1 strain (AID 171);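 also: 0% = growth of vehicle-treated control cultures of the same strain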; settings: S. cerevisiae mlh1 strain growth inhibition, stronger effect = higher value
# Method in brief: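 Read-out: growth inhibition versus vehicle controls. Strain: engineered yeast with a defined DNA repair or cell cycle defect, compound-treated.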
# [2] = NCI Yeast Anticancer Drug Screen. Data for the sgs1 strain (AID 173);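 also: 0% = growth of vehicle-only control cultures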; settings: S. cerevisiae sgs1 mutant, stronger effect = higher value
# Method in brief: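 Read-out: yeast growth inhibition relative to vehicle controls, following compound exposure of a strain with a defined DNA repair/cell cycle alteration.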
# [3] = NCI Yeast Anticancer Drug Screen. Data for the mlh1 rad18 strain (AID 175); settings: S. cerevisiae mlh1 rad18 strain growth inhibition, stronger effect = higher value
# Method in brief: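 Yeast w/ defined DNA-repair lesions; compound exposure; growth vs vehicle controls → % inhibition.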
# [4] = NCI Yeast Anticancer Drug Screen. Data for the rad18 strain (AID 177); settings: S. cerevisiae rad18 mutant growth inhibition, stronger effect = higher value
# Method in brief: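 Readout: growth inhibition vs vehicle controls. Cells: genetically altered yeast strain, DNA repair defect.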
# [5] = NCI Yeast Anticancer Drug Screen. Data for the rad52 strain (AID 147);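 also: 0% = growth of vehicle-treated control cultures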; settings: S. cerevisiae rad52 mutant growth inhibition, stronger effect = higher value
# Method in brief: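 Read-out: growth inhibition versus vehicle-treated controls. Cells were a DNA repair-deficient yeast strain treated with compounds.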
# [6] = NCI Yeast Anticancer Drug Screen. Data for the rad50EPP+ strain (AID 151);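 also: 0% = growth of vehicle-treated control cultures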; settings: S. cerevisiae rad50 mutant strain, stronger effect = higher value
# Method in brief: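 Growth inhibition read against vehicle controls in rad50EPP+ yeast, a strain altered in DNA damage repair, after compound exposure.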
# [7] = NCI Yeast Anticancer Drug Screen. Data for the mgt1 strain (AID 153); settings: S. cerevisiae mgt1 mutant growth inhibition, stronger effect = higher value
# Method in brief: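 mgt1 yeast grown with test compound; read-out is growth inhibition versus vehicle-treated cultures.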
# [8] = NCI Yeast Anticancer Drug Screen. Data for the rad50 strain (AID 155);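 also: 0% = growth of vehicle-only cultures of the same strain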; settings: S. cerevisiae rad50 strain growth inhibition, stronger effect = higher value
# Method in brief: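 Relative growth inhibition (compound vs vehicle) was measured in yeast with a defined repair-gene alteration.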
# [9] = NCI Yeast Anticancer Drug Screen. Data for the mec2-1 strain (AID 157); settings: S. cerevisiae mec2-1 strain, stronger effect = higher value
# Method in brief: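 Yeast mec2-1 mutant treated with compound. Readout: growth inhibition vs vehicle controls.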
# [10] = NCI Yeast Anticancer Drug Screen. Data for the rad14 strain (AID 159);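 also: 0% = growth of vehicle-treated control cultures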; settings: S. cerevisiae rad14 strain growth inhibition, stronger effect = higher value
# Method in brief: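 Screen for anticancer potential: a yeast strain altered in DNA damage repair is grown with compound, and reduced growth is quantified against vehicle controls.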
# [11] = NCI Yeast Anticancer Drug Screen. Data for the sgs1 mgt1 strain (AID 161);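 also: 0% = growth of cultures given vehicle only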; settings: S. cerevisiae sgs1 mgt1 strain, stronger effect = higher value
# Method in brief: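 Test agents were incubated with a DNA-repair-mutant yeast strain. Growth was then read and compared against vehicle-treated controls.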
# [12] = NCI Yeast Anticancer Drug Screen. Data for the CLN2oe strain (AID 163);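 also: 0% = growth of vehicle-only control cultures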; settings: S. cerevisiae CLN2oe strain, stronger effect = higher value
# Method in brief: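 Read-out: yeast growth inhibition, expressed relative to vehicle-only controls. The strain bears an engineered cell-cycle alteration.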
# [13] = NCI Yeast Anticancer Drug Screen. Data for the cln2 rad14 strain (AID 165);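 also: 0% = growth equal to vehicle treated cultures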; settings: S. cerevisiae cln2 rad14 strain, stronger effect = higher value
# Method in brief: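 cln2 rad14 yeast strain; compound exposure; growth inhibition read vs vehicle controls.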
# [14] = NCI Yeast Anticancer Drug Screen. Data for the bub3 strain (AID 167); settings: S. cerevisiae bub3 mutant strain, stronger effect = higher value
# Method in brief: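 Screening used yeast with an engineered genetic alteration affecting cell cycle control. Compound-exposed cultures were compared with vehicle cultures, and reduced growth was taken as inhibition.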
# [15] = NCI Yeast Anticancer Drug Screen. Data for the wt2 strain (AID 169);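 also: 0% = growth of vehicle-treated yeast cultures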; settings: S. cerevisiae wt2 strain growth inhibition, stronger effect = higher value
# Method in brief: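 Read-out: growth inhibition versus vehicle-treated control cultures after compound exposure of the yeast strain.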
# [16] = NCI Yeast Anticancer Drug Screen. Data for the wt1 strain (AID 149);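 also: 0% = growth of vehicle-treated wt1 cultures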; settings: S. cerevisiae wt1 strain (SPY 50644) growth inhibition, stronger effect = higher value
# Method in brief: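 Using yeast strain wt1, compound-induced growth inhibition was determined against vehicle-treated cultures.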
# [17] = at 5.0 µM (retest, dose inferred, filed as 0.5)
# [18] = at 50.0 µM (retest, dose inferred, filed as 5.0)
smiles,measurement,setting,value
CN(N=O)N1C(=O)SCC(c2ccccc2)(c2ccccc2)C1=O,growth inhibition,[1]; at 1.2 µM,3%
same,growth inhibition,[1]; at 3.7 µM,-1%
same,growth inhibition,[1]; at 11.0 µM,1%
same,growth inhibition,[1]; at 33.0 µM,2%
same,growth inhibition,[1]; at 100.0 µM,-8%
same,growth inhibition,[2]; at 1.2 µM,-1%
same,growth inhibition,[2]; at 3.7 µM,0%
same,growth inhibition,[2]; at 11.0 µM,5%
same,growth inhibition,[2]; at 33.0 µM,13%
same,growth inhibition,[2]; at 100.0 µM,35%
same,growth inhibition,[3]; [17],-7%
same,growth inhibition,[3]; [18],71% (active)
same,growth inhibition,[3]; at 50.0 µM,84.5% (active)
same,growth inhibition,[4]; at 1.2 µM,-1%
same,growth inhibition,[4]; at 3.7 µM,-3%
same,growth inhibition,[4]; at 11.0 µM,8%
same,growth inhibition,[4]; at 33.0 µM,28%
same,growth inhibition,[4]; at 100.0 µM,72% (active)
O=Nc1c(NO)ccc2nn(-c3ccccc3)nc12,growth inhibition,[5]; at 1.2 µM,29%
same,growth inhibition,[5]; at 3.7 µM,68%
same,growth inhibition,[5]; at 11.0 µM,98% (active)
same,growth inhibition,[5]; at 33.0 µM,98% (active)
same,growth inhibition,[5]; at 100.0 µM,98% (active)
same,growth inhibition,[6]; at 1.2 µM,22%
same,growth inhibition,[6]; at 3.7 µM,33%
same,growth inhibition,[6]; at 11.0 µM,51%
same,growth inhibition,[6]; at 33.0 µM,65%
same,growth inhibition,[6]; at 100.0 µM,66%
same,growth inhibition,[7]; at 1.2 µM,-1%
same,growth inhibition,[7]; at 3.7 µM,24%
same,growth inhibition,[7]; at 11.0 µM,98% (active)
same,growth inhibition,[7]; at 33.0 µM,98% (active)
same,growth inhibition,[7]; at 100.0 µM,99% (active)
same,growth inhibition,[8]; at 1.2 µM,12%
same,growth inhibition,[8]; at 3.7 µM,42%
same,growth inhibition,[8]; [17],18%
same,growth inhibition,[8]; at 11.0 µM,96% (active)
same,growth inhibition,[8]; at 33.0 µM,97% (active)
same,growth inhibition,[8]; [18],99% (active)
same,growth inhibition,[8]; at 50.0 µM,38%
same,growth inhibition,[8]; at 100.0 µM,98% (active)
same,growth inhibition,[9]; at 1.2 µM,9%
same,growth inhibition,[9]; at 3.7 µM,36%
same,growth inhibition,[9]; [17],1%
same,growth inhibition,[9]; at 11.0 µM,95% (active)
same,growth inhibition,[9]; at 33.0 µM,98% (active)
same,growth inhibition,[9]; [18],99% (active)
same,growth inhibition,[9]; at 50.0 µM,88.5% (active)
same,growth inhibition,[9]; at 100.0 µM,97% (active)
same,growth inhibition,[10]; at 1.2 µM,7%
same,growth inhibition,[10]; at 3.7 µM,31%
same,growth inhibition,[10]; at 11.0 µM,97% (active)
same,growth inhibition,[10]; at 33.0 µM,98% (active)
same,growth inhibition,[10]; at 100.0 µM,98% (active)
same,growth inhibition,[11]; [17],14%
same,growth inhibition,[11]; [18],99% (active)
same,growth inhibition,[11]; at 50.0 µM,87.2% (active)
same,growth inhibition,[12]; at 1.2 µM,5%
same,growth inhibition,[12]; at 3.7 µM,35%
same,growth inhibition,[12]; at 11.0 µM,97% (active)
same,growth inhibition,[12]; at 33.0 µM,98% (active)
same,growth inhibition,[12]; at 100.0 µM,98% (active)
same,growth inhibition,[13]; [17],37%
same,growth inhibition,[13]; [18],99% (active)
same,growth inhibition,[13]; at 50.0 µM,89.1% (active)
same,growth inhibition,[14]; at 1.2 µM,3%
same,growth inhibition,[14]; at 3.7 µM,45%
same,growth inhibition,[14]; [17],1%
same,growth inhibition,[14]; at 11.0 µM,95% (active)
same,growth inhibition,[14]; at 33.0 µM,98% (active)
same,growth inhibition,[14]; [18],99% (active)
same,growth inhibition,[14]; at 50.0 µM,90.4% (active)
same,growth inhibition,[14]; at 100.0 µM,97% (active)
same,growth inhibition,[15]; at 1.2 µM,25%
same,growth inhibition,[15]; at 3.7 µM,41%
same,growth inhibition,[15]; at 11.0 µM,96% (active)
same,growth inhibition,[15]; at 33.0 µM,99% (active)
same,growth inhibition,[15]; at 100.0 µM,98% (active)
same,growth inhibition,[1]; at 1.2 µM,6%
same,growth inhibition,[1]; at 3.7 µM,30%
same,growth inhibition,[1]; at 11.0 µM,97% (active)
same,growth inhibition,[1]; at 33.0 µM,98% (active)
same,growth inhibition,[1]; at 100.0 µM,98% (active)
same,growth inhibition,[2]; at 1.2 µM,61%
same,growth inhibition,[2]; at 3.7 µM,79% (active)
same,growth inhibition,[2]; at 11.0 µM,98% (active)
same,growth inhibition,[2]; at 33.0 µM,99% (active)
same,growth inhibition,[2]; at 100.0 µM,98% (active)
same,growth inhibition,[3]; [17],77% (active)
same,growth inhibition,[3]; [18],98% (active)
same,growth inhibition,[3]; at 50.0 µM,91.5% (active)
same,growth inhibition,[4]; at 1.2 µM,79% (active)
same,growth inhibition,[4]; at 3.7 µM,90% (active)
same,growth inhibition,[4]; at 11.0 µM,97% (active)
same,growth inhibition,[4]; at 33.0 µM,97% (active)
same,growth inhibition,[4]; at 100.0 µM,97% (active)
O=[N+]([O-])c1cccc([N+](=O)[O-])c1S(=O)(=O)c1ccccc1,growth inhibition,[16]; at 1.2 µM,20%
same,growth inhibition,[16]; at 3.7 µM,33%
same,growth inhibition,[16]; at 11.0 µM,67%
same,growth inhibition,[16]; at 33.0 µM,89% (active)
same,growth inhibition,[16]; at 100.0 µM,93% (active)
same,growth inhibition,[6]; at 1.2 µM,76% (active)
same,growth inhibition,[6]; at 3.7 µM,88% (active)
same,growth inhibition,[6]; at 11.0 µM,93% (active)
same,growth inhibition,[6]; at 33.0 µM,94% (active)
same,growth inhibition,[6]; at 100.0 µM,92% (active)
same,growth inhibition,[8]; at 1.2 µM,83% (active)
same,growth inhibition,[8]; at 3.7 µM,91% (active)
same,growth inhibition,[8]; [17],82% (active)
same,growth inhibition,[8]; at 11.0 µM,95% (active)
same,growth inhibition,[8]; at 33.0 µM,97% (active)
same,growth inhibition,[8]; [18],87% (active)
same,growth inhibition,[8]; at 50.0 µM,82.8% (active)
same,growth inhibition,[8]; at 100.0 µM,96% (active)
same,growth inhibition,[9]; at 1.2 µM,19%
same,growth inhibition,[9]; at 3.7 µM,37%
same,growth inhibition,[9]; [17],14%
same,growth inhibition,[9]; at 11.0 µM,87% (active)
same,growth inhibition,[9]; at 33.0 µM,96% (active)
same,growth inhibition,[9]; [18],91% (active)
same,growth inhibition,[9]; at 50.0 µM,83.3% (active)
same,growth inhibition,[9]; at 100.0 µM,95% (active)
same,growth inhibition,[10]; at 1.2 µM,-13%
same,growth inhibition,[10]; at 3.7 µM,0%
same,growth inhibition,[10]; at 11.0 µM,59%
same,growth inhibition,[10]; at 33.0 µM,92% (active)
same,growth inhibition,[10]; at 100.0 µM,92% (active)
same,growth inhibition,[11]; [17],2%
same,growth inhibition,[11]; [18],33%
same,growth inhibition,[11]; at 50.0 µM,65.1%
same,growth inhibition,[12]; at 1.2 µM,7%
same,growth inhibition,[12]; at 3.7 µM,4%
same,growth inhibition,[12]; at 11.0 µM,52%
same,growth inhibition,[12]; at 33.0 µM,84% (active)
same,growth inhibition,[12]; at 100.0 µM,85% (active)
same,growth inhibition,[14]; at 1.2 µM,0%
same,growth inhibition,[14]; at 3.7 µM,8%
same,growth inhibition,[14]; [17],5%
same,growth inhibition,[14]; at 11.0 µM,56%
same,growth inhibition,[14]; at 33.0 µM,92% (active)
same,growth inhibition,[14]; [18],88% (active)
same,growth inhibition,[14]; at 50.0 µM,77.6% (active)
same,growth inhibition,[14]; at 100.0 µM,81% (active)
same,growth inhibition,[15]; at 1.2 µM,1%
same,growth inhibition,[15]; at 3.7 µM,22%
same,growth inhibition,[15]; at 11.0 µM,60%
same,growth inhibition,[15]; at 33.0 µM,90% (active)
same,growth inhibition,[15]; at 100.0 µM,94% (active)
same,growth inhibition,[1]; at 1.2 µM,-1%
same,growth inhibition,[1]; at 3.7 µM,22%
same,growth inhibition,[1]; at 11.0 µM,76% (active)
same,growth inhibition,[1]; at 33.0 µM,97% (active)
same,growth inhibition,[1]; at 100.0 µM,95% (active)
same,growth inhibition,[2]; at 1.2 µM,22%
same,growth inhibition,[2]; at 3.7 µM,42%
same,growth inhibition,[2]; at 11.0 µM,75% (active)
same,growth inhibition,[2]; at 33.0 µM,95% (active)
same,growth inhibition,[2]; at 100.0 µM,94% (active)
same,growth inhibition,[3]; [17],41%
same,growth inhibition,[3]; [18],76% (active)
same,growth inhibition,[3]; at 50.0 µM,87.9% (active)
same,growth inhibition,[4]; at 1.2 µM,17%
same,growth inhibition,[4]; at 3.7 µM,30%
same,growth inhibition,[4]; at 11.0 µM,82% (active)
same,growth inhibition,[4]; at 33.0 µM,95% (active)
same,growth inhibition,[4]; at 100.0 µM,95% (active)
